Screening data deposited in PubChem BioAssay by National Center for Advancing Translational Sciences (NCATS).
Shown are actives, neighbours in structure and some others; about 19% of the full set was active somewhere.
Pf growth 96h – Primary qHTS for delayed death inhibitors of the malarial parasite plastid, 96 hour incubation. P. falciparum luciferase reporter growth, 96 h. Potency, µM (doses to about 28.7 µM), for inactives: top-dose activity change, negative = inhibition, most hits filed as inhibitors. 320,000 compounds, 6.9% hits; further: potency means the concentration at half of the fitted maximal effect; on the % scale 0 is the no-effect control and ±100 the full control effect
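Readout is luminescence from an integrated firefly luciferase in P. falciparum. Red cells, 2% hematocrit and 0.05% parasitemia final, were cultured with compound through two parasite generations (96 hours) at 37 C, 5% CO2.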
Shiga inhibitor – A qHTS for Small Molecule Inhibitors of Shiga Toxin | Vero cells, Shiga toxin protein synthesis inhibition reporter | inhibition, % at 38.7 µM | 290,000 compounds, 9.2% hits | AID 2315, 2010; in the data active means inhibition mostly above about 28%, no sharp cut-off; inactive means mostly below about 43%; further: 0% is about no effect
Pf growth 48h – Primary qHTS for delayed death inhibitors of the malarial parasite plastid, 48 hour incubation; P. falciparum luciferase growth in erythrocytes, 48 h; Potency, µM (highest dose often 28.7 µM), for the others: top-dose activity change, negative = inhibition, hits mostly inhibitors; AID 504832, 2011; 310,000 compounds, 5.9% hits; further: potency means the concentration at half of the fitted maximal effect; on the % scale 0 is the no-effect control and ±100 the full control effect
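Firefly luciferase activity from engineered P. falciparum reports growth; inhibitors lower the luminescent signal. Cultures contained 2% hematocrit erythrocytes at 0.1% final parasitemia.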
AMA1 RON2 block – qHTS for Inhibitors of AMA1-RON; Towards Development of Antimalarial Drug Lead: Primary Screen. Plasmodium falciparum AMA1 (3D7) - RON2 peptide interaction. AlphaScreen AMA1-biotinylated RON2 peptide binding. Potency, µM (series often up to 58.2 µM), for the others: at the top dose activity change, negative = inhibition, usual class: inhibitors. 360,000 compounds, 0.2% hits. AID 720542, 2013;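 further: potency means the concentration at half of the fitted maximal effect; 0% = vehicle wells and -100% = peptide control; nearly all actives have a fitted effect of over 45% in size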
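AMA1 (3D7) with his tag at 25 nM final met compounds first, then biotinylated RON2 peptide at 25 nM; detection used donor plus acceptor beads, 10 µg/mL apiece, read by AlphaScreen after 30 min at room temperature.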
SARS PLpro yeast – qHTS of Yeast-based Assay for SARS-CoV PLP; S. cerevisiae expressing SARS-CoV PLpro, growth rescue; Potency, µM (top dose mostly 32.9 µM), for the others: top-dose activity, positive = growth rescue, usual class: activators; 330,000 compounds, 0.19% hits; AID 485353, 2010; calls by dose curve; further: potency means the concentration at half of the fitted maximal effect; 0% is about no effect; nearly all actives have a fitted effect of over 55% in size
CHX counter – Cycloheximide Counterscreen for Small Molecule Inhibitors of Shiga Toxin | max response, % | cell reporter, cycloheximide protein synthesis inhibition counterscreen | 300,000 compounds, 12% hits; in the data active means max response mostly above about 13%, no sharp cut-off; inactive means mostly below about 14%; further: read at 38.3 µM for the half of the compounds with a filed dose; 0% is about no effect
Numbers without * were called inactive; ? = inconclusive; . = no result shown; + = active, no number. Unless noted, the call rests on the fitted dose curve; in most records, active means well fitted curve in the direction sought with a large enough effect; inconclusive means small, poorly fitted or top-dose-only effect, or another doubt; inactive means no such curve, though single readings can be large; an effect the other way counts as inactive or inconclusive.

SMILES | Pf growth 96h | Shiga inhibitor | Pf growth 48h | AMA1 RON2 block | SARS PLpro yeast | CHX counter
Cc1ccc(C(=O)NCCNC(=O)c2ccccn2)cc1 | 13.2% | -6.2 | 20.7% | 1.0% | 0.5% | 1.2
Cc1cc(C)cc(C(=O)OC2CC3CCC(C2)N3C)c1 (centres undefined) | 17.0% | . | -4.5% | . | . | .
COc1ccc(SC[C@H](Cc2ccccc2)N2CC[C@@H](C)CCC2=O)cc1 | ? | . | 11.7µM* | -1.9% | 2.9% | .
COc1ccc(NC(=O)OC(CN2CCCCC2)C(F)(F)F)cc1 (centres undefined) | 40.4% | 21.1 | 30.8% | 0.1% | -10.3% | 21.4*
CCCCn1c(=O)[nH]c(=O)c2c1nc(-c1ccccc1F)n2Cc1ccccc1OC | ? | -7.8 | ? | -19.1% | 1.9% | -0.6
CCOC(=O)N/N=C/c1cn(CCCOc2ccccc2)c2ccccc12 | -16.1% | 66.1* | -1.0% | 1.6% | 22.7% | 45.7*
O=C(O)c1cncc(C#CCC2CCCCC2)c1 | 15.6% | 89.6* | 5.2% | 12.1% | -3.6% | 77.0*
Cc1nn(C)cc1CN(C)C(=O)C1CCC(=O)N(CCc2cccc(F)c2)C1 (centres undefined) | . | . | . | 8.7% | . | .
CC(=O)Nc1ccc(C(=O)OCCC(C)C)cc1 | -9.5% | 84.2* | 61.3% | -2.2% | -10.1% | 24.2*
COc1ccc2cc(C3c4cc(OC)c(OC)cc4CCN3C(=O)c3ccco3)c(=O)[nH]c2c1 (centres undefined) | 25.8% | -8.5 | 5.22µM* | -16.7% | 2.4% | -7.9
O=C(NNC(=S)Nc1ccccc1)Nc1ccccc1 | 74.7% | 88.3* | 45.8% | 78.2% | -1.5% | 33.6*
CC(Cc1cnccn1)NC(=O)c1cc(COc2ccc(F)cc2F)on1 (centres undefined) | 58.5% | -14.5 | 22.9% | -7.0% | 1.4% | 9.2
CCN(CC)CC(O)Cn1c(-c2cccc(Cl)c2)nc2cc(C)c(C)cc21 (centres undefined) | 1.0% | 45.1* | 0.5% | 22.9% | 0.0% | 23.9*
CCC(C)(C)n1nnnc1C(c1ccc2ncccc2c1)N1CCCCCC1 (centres undefined) | 8.2% | 13.1 | 6.2% | -7.6% | 3.8% | -0.3
O=C(COC(=O)/C=C/c1ccccc1Cl)NC1CCCCCC1 | -15.0% | -3.8 | -4.1% | 9.7% | -0.2% | 9.2
O=C(Nc1cccc(Cl)c1)Nc1ccon1 | -29.8% | 15.9 | 69.8% | 0.4% | -5.5% | 17.4
CC(=O)c1ccccc1NS(C)(=O)=O | 20.3% | -2.4 | 0.0% | -16.5% | -0.2% | 7.1
CCn1ccc2cc(OC)ccc2c1=S | 82.9% | -4.6 | ? | -11.1% | 8.4% | 5.7
CNC(=O)c1c(NC(=O)c2cccc(C)c2)sc2c1CCC2 | -22.2% | 71.2* | -18.6% | -0.9% | -8.1% | 32.2*
COCCNC(=O)N1[C@H]2CC[C@@H]1C(C(=O)OC)=C(c1ccc(-c3ccccc3)c(F)c1)C2 | ? | . | ? | -11.4% | -1.4% | .
COc1cccc(NC(=O)NC2CCN(Cc3nnnn3Cc3ccc4c(c3)OCO4)CC2)c1 | ? | -3.9 | ? | -5.7% | 0.5% | 8.5
COC(=O)c1cccc(NC(=O)Nc2ccc(Cl)cc2)c1 | -41.2% | 47.6* | 166.1% | 4.8% | -1.3% | 28.3*
Cc1cccn2c(=O)c(/C=C(\C#N)S(=O)(=O)c3ccccc3)c(N3CCN(Cc4ccccc4)CC3)nc12 | 14.7µM* | 14.8 | ? | -0.4% | 2.8% | 1.4
COc1cc(Cl)ccc1OCc1cc(C(=O)NCC(C)c2ccccc2)no1 (centres undefined) | -28.2% | 32.6 | 28.0% | -0.8% | 2.9% | 25.0*
O=C(Cn1cnc2sc(-c3ccccc3)cc2c1=O)N1CCOCC1 | 3.8% | -11.5 | 16.6% | -0.1% | 1.6% | -2.8
SMILES | Pf growth 96h | Shiga inhibitor | Pf growth 48h | AMA1 RON2 block | SARS PLpro yeast | CHX counter
O=C(NC(=S)Nc1ccccc1[N+](=O)[O-])c1cncc(Br)c1 | 2.62µM* | 38.2 | 7.5% | 52.1% | -4.9% | -1.6
O=c1[nH]ncn1-c1ccccc1 | -1.8% | -7.2 | 19.6% | 4.8% | -0.4% | -2.4
COC(=O)C1=C(c2ccc(-c3ccccc3)c(F)c2)C[C@@H]2CC[C@H]1N2C(=O)NCCOc1ccccc1 | ? | . | 3.29µM* | -4.4% | -0.3% | .
Cc1ccc(-n2ccnc2SCC(=O)N(CC(C)C)C2CCS(=O)(=O)C2)c(C)c1 (centres undefined) | 4.15µM* | -17.4 | ? | -12.4% | 2.5% | -0.1
O=C(NCc1ccccc1)c1[nH]c(C(F)(F)F)nc1-c1ccccc1 | . | . | . | -23.8% | . | .
CCCNC(=O)C1(C)CCCN(C(=O)c2ccc3sccc3c2)C1 (centres undefined) | . | . | . | 0.8% | . | .
O=c1[nH]cnc2sc(-c3ccccc3)cc12 | 27.2% | 48.7 | . | -8.1% | -4.5% | 55.9*
Nc1c2c(nc3ccccc13)CCCC2 | 8.49µM* | -5.1 | ? | 6.3% | -3.7% | 7.2
COC(=O)c1ccc(N2C(=O)CC(N(C)CCc3ccc(OC)c(OC)c3)C2=O)cc1 (centres undefined) | 9.4% | 3.6 | -10.0% | 1.3% | -28.6% | -2.0
Cc1cc(C)c2c(N)c3cccc(C)c3nc2n1 | 6.57µM* | -23.6 | 4.15µM* | 7.2% | ? | -4.2
CC(C)c1ccc(C2C(C(=O)c3ccco3)=C(O)C(=O)N2CCN2CCOCC2)cc1 (centres undefined) | -14.6% | 22.6 | 9.5% | 14.5% | 0.8% | 11.0
Nc1nc(N)c2c(ccc3c2ccn3Cc2cccc([N+](=O)[O-])c2)n1 | . | . | . | 31.6µM* | . | .
COCCN1C(=O)c2oc3ccccc3c(=O)c2C1c1ccc(O)c(OC)c1 (centres undefined) | -13.4% | -7.5 | 11.2% | -0.3% | -12.2% | -1.6
CCOC(=O)C1CCN(C2=C(NS(=O)(=O)c3ccc(Cl)cc3)C(=O)c3ccccc3C2=O)CC1 | ? | 11.1 | ? | 12.6µM* | -3.3% | -3.5
CCCN(CC1CC1)CC(O)c1ccccc1 (centres undefined) | 13.1µM* | 13.4 | 14.7µM* | -10.6% | -1.7% | 6.1
Cc1c(C)c2ccc(OCC(=O)NC3CCN(Cc4ccccc4)CC3)cc2oc1=O | ? | -1.3 | ? | -1.1% | -4.2% | -5.1
C/C=C/c1ccc(O)c(OC)c1 | ? | . | 9.1% | -12.7% | 0.7% | .
COc1ccc(/C=C/C(=O)Nc2cccc(S(=O)(=O)N3CCOCC3)c2)cc1OC | ? | . | -12.0% | 20.9% | 1.4% | .
CC(C)On1c(SCC(=O)N(C)C)nc2ccccc2c1=O | -0.7% | -4.2 | ? | -12.1% | 0.4% | -1.3
Cc1cc(/C=C2/NC(=O)N(Cc3ccccc3F)C2=O)c(C)n1-c1ccccn1 | ? | 2.6 | 9.28µM* | -9.8% | -7.6% | -1.5
